Laboratory results as given in PubChem BioAssay AID1063 (University of Pittsburgh Molecular Library Screening Center, 2008).
About 18,000 (9%) of roughly 200,000 compounds were called active. The sample holds actives, similar compounds and a random draw of the others, so the mix is not that of the screen. Unmarked numbers belong to inactive results. Cut-off read from the data, not from the text of the source: active = inhibition above about 50%; inactive = the rest.

Assay: antileishmanial activity against promastigotes – primary screen (AID 1063);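 note: promastigotes grown with compound for 44 hours at 28 °C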
Conditions: Leishmania major promastigotes, resazurin fluorescence viability; at 10 µM; active compounds read high

Row | Compound | inhibition
1 | COc1ccc(C2CC(c3cccs3)=NN2c2ccccc2)cc1 (centres undefined) | -1.67%
2 | c1ccc(CC2CCN(c3nc4ccccc4n4cnnc34)CC2)cc1 | 64.6% (active)
3 | CC(=O)NCC(=O)N(Cc1ccco1)C1(C(=O)NC2CCCC2)CCCCC1 | 1.81%
4 | COc1ccc(N(CC(=O)Nc2ccc(C)cc2C)S(=O)(=O)c2ccccc2[N+](=O)[O-])c(OC)c1 | 9.22%
5 | CC(=O)N(CCCN(C)C)c1nc2ccc(C)cc2s1 | -6.81%
6 | O=C(N/N=C/c1ccc2c(c1)OCO2)c1ccc(Cn2cc([N+](=O)[O-])cn2)o1 | 87% (active)
7 | C=CCOCCN(C)C1=NS(=O)(=O)c2ccccc21 | -5.84%
8 | CC(OC(=O)c1ccccc1OCc1ccc(Cl)cc1)C(N)=O (centres undefined) | 10.8%
9 | Cn1ncc(N2CCN(S(=O)(=O)c3ccc(Br)cc3)CC2)c(Cl)c1=O | 39.2%
10 | CC(C)CNC(=O)/C=C/C(=O)O | 1.32%
11 | CN1CCN(CC(=O)Nc2cccc([N+](=O)[O-])c2)CC1 | -5.42%
12 | CCOC(=O)c1cnn(Cc2ccccc2Cl)c1N | 0.00878%
13 | CCOC(=O)c1sc(-c2cccc([N+](=O)[O-])c2)cc1N | 4.06%
14 | CCOc1ccc2nc(Nc3nc4ccc(NC(C)=O)cc4s3)sc2c1 | 72.1% (active)
15 | Cc1cc(C(=O)OCC(=O)N2c3ccccc3NC(=O)C2(C)C)c(C)n1-c1ccccc1 | 21.6%
16 | Cc1nc2nc[nH]n2c(=O)c1C/C=C/c1ccccc1 | -0.45%
17 | S=C1SCN(CCN2CCOCC2)CN1Cc1ccccc1 | 86.7% (active)
18 | CCNC(=O)NNC(=O)C1CC(c2cccs2)=NO1 (centres undefined) | -8.39%
19 | Cc1ccc(-n2c(=O)c(C#N)cc3c(=O)n4ccccc4nc32)cc1C | 2.63%
20 | O=C(CC1Nc2ccccc2NC1=O)Nc1ccccc1NC(=O)CC1Nc2ccccc2NC1=O (centres undefined) | -4.12%
21 | O=S(=O)(NCc1ccccc1)c1ccc(S(=O)(=O)N2CCCC2)cc1 | -7.35%
22 | COc1ccc(NS(=O)(=O)c2cc(NC(=O)/C=C/c3cc(OC)c(OC)c(OC)c3)ccc2N2CCCCC2)cc1 | 61.7% (active)
23 | O=c1cc(CO)oc(C(Nc2cccc(C(F)(F)F)c2)c2ccccn2)c1O (centres undefined) | 2.74%
24 | O=C(CCC(=O)OCc1ccc(Cl)cc1)Nc1ccccc1 | -2.39%
25 | CCN(CC)c1ccc(C2C3CCCCC3(O)CCN2CC(=O)Nc2ccccc2)cc1 (centres undefined) | 78.2% (active)

Row | Compound | inhibition
26 | Cc1cc(Oc2ccccc2)nc(N2CCOCC2)n1 | -4.03%
27 | O=C(c1ccc(N2CCOCC2)c([N+](=O)[O-])c1)N1CCN(S(=O)(=O)c2cccs2)CC1 | 26.9%
28 | COc1cccc2cc(/C(C)=N/NC(=O)c3ccco3)oc12 | 31%
29 | COc1cccc2cc(C(C)N(CCCN3CCOCC3)C(=O)Nc3ccc(Cl)cc3)oc12 (centres undefined) | 48.2%
30 | CC(=O)C1C(c2cccc(Oc3ccccc3)c2)NC(=O)NC1(O)C(F)(F)F (centres undefined) | -1.39%
31 | O=C(NC1CC1)c1ccc(-c2ccccc2)cc1 | 6.37%
32 | CCn1c(COc2ccc(OC)cc2)nnc1SCC(=O)Nc1cc(OC)ccc1OC | 60.8% (active)
33 | COCCCNCCOCCOc1ccc(Cl)cc1Br | 91.2% (active)
34 | O=C(C(=O)N1CCc2ccccc2C1)c1c[nH]c2ccccc12 | 4.91%
35 | O=C(Nc1ccccc1F)c1ccc(Cn2cc(Br)cn2)cc1 | -6.11%
36 | CC(=O)Nc1ccc(S(=O)(=O)N(C)c2ccc(OCC(=O)OCC(=O)N3CCCCC3)cc2)cc1 | -6.69%
37 | CCc1cc2c(=O)c(-c3ccc(F)cc3)c(C(F)(F)F)oc2cc1OCC(=O)O | 0.79%
38 | CN1CCN(/N=C2/C(=O)Nc3ccc([N+](=O)[O-])cc32)CC1 | -2.49%
39 | CCCn1nc(C(=O)N2CCCc3ccccc32)c2ccccc2c1=O | 26.1%
40 | CS/C(=C\[N+](=O)[O-])Nc1ccc(C)cc1 | -1.56%
41 | Oc1c(CN2CCN(c3ccc(F)cc3)CC2)cc(Cl)c2cccnc12 | 100% (active)
42 | CCOC(=O)C(=CNc1cccc(C)n1)C(=O)OCC | -3.94%
43 | Cc1ccc(OCc2n[nH]c(=S)n2-c2ccccc2)cc1 | 0.68%
44 | CCC(=O)Nc1c(S(=O)(=O)c2ccccc2)c2nc3ccccc3nc2n1Cc1ccccc1 | 32.2%
45 | COC(=O)Cc1csc(/N=C/c2c(O)n(-c3cccc(C(F)(F)F)c3)c(=O)c3ccccc23)n1 | -6.16%
46 | COc1ccccc1-c1n[nH]c2c1[C@H](C)CC[C@H]2C(C)C | 62.9% (active)
47 | CCOC(=O)C1CCN(C(=O)/C=C/c2cc(OC)c(OC)c(OC)c2)CC1 | 55% (active)
48 | O=C(NCc1cccnc1)c1cn(-c2ccccc2)nc1-c1cccs1 | 1.01%
49 | COc1ccc(C(C(O)C(=O)c2c[nH]c3ccccc23)N2CCN(c3ccccc3)CC2)cc1 (centres undefined) | 60.7% (active)
